KB-V1 cytotox: qHTS assay for MDR1-selective chemotherapeutics: Primary screen using the drug-selected MDR subline cells KB-V1. KB-V1 MDR cells viability, CellTiter-Glo, 72 h. Potency, µM (doses to about 46.1 µM), hits mostly cytotoxic. actives 3.4% (n = 400,000); also: potency is read from the fitted curve at half-maximal effect; nearly all actives have a fitted effect of over 60% in size
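Cytotoxicity via CellTiter-Glo luminescence after 72 h compound exposure at 37 degrees C. Cells: drug-selected KB-V1 line, DMEM phenol-red free plus 10% FBS. Compounds tested at multiple concentrations; normalized data fitted to concentration-effect curves.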
HT1080-NT tox: qHTS for induction of synthetic lethality in tumor cells producing 2HG: qHTS for the HT-1080-NT fibrosarcoma cell line | HT-1080-NT fibrosarcoma viability, CellTiter-Glo ATP luminescence, 48 h | Potency, µM (series often up to 46.1 µM), for inactives: top-dose activity, negative = less viability, usual class: cytotoxic | actives 1.6% (n = 360,000) | AID 686970, 2013;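 also: NT is the 2HG producing partner of a matched IDH1 knockdown line; potency is read from the fitted curve at half-maximal effect; 0% = DMSO-treated cells and -100% = media-only wells without cells; nearly all actives have a fitted effect of over 55% in size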
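Fibrosarcoma NT cells, 750 per well in 5% FBS RPMI, were exposed to compound for 48 hours. Viability: CellTiter-Glo luminescence.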
IL1B secr inh: qHTS for Inhibitors of Inflammasome Signaling: IL-1-beta AlphaLISA Primary Screen | actives 4.7% (n = 360,000) | THP-1 LPS/ATP IL-1B secretion, AlphaLISA, 16 h; active compounds read low | activity change, % at 57.5 µM; in the data active = activity change below about -50%; inconclusive = mostly about -30% to -49%
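Secreted IL-1B measured by AlphaLISA bead assay after 16 h compound exposure of THP-1 cells; compounds (final up to 57.5 uM) added 1 h before LPS (250 ng/mL) and ATP (1.25 mM) stimulation; lower signal means less secretion.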
HT1080 IDH1KD tx: qHTS for induction of synthetic lethality in tumor cells producing 2HG: qHTS for the HT-1080-IDH1KD cell line; actives 2% (n = 360,000); HT-1080 IDH1 knockdown viability, ATP luminescence, 48 h; Potency, µM (doses to about 46.1 µM), for inactives: at the top dose activity, negative = toxicity, actives largely listed as cytotoxic;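 also: potency is read from the fitted curve at half-maximal effect; 0% = DMSO wells and -100% = cell-free medium wells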
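Cytotoxicity counter-line: IDH1KD HT-1080, 48 h, CellTiter-Glo. Curves classed by r2, magnitude and activity.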
KB-3-1 tox: qHTS assay for MDR1-selective chemotherapeutics: Primary screen using the parental adenocarcinoma cell KB-3-1 | actives 1.4% (n = 400,000) | KB-3-1 viability, CellTiter-Glo ATP luminescence, 72 h | AID 1347075, 2019 | Potency, µM (series often up to 46.1 µM), hits mostly cytotoxic; also: potency is read from the fitted curve at half-maximal effect; nearly all actives have a fitted effect of over 60% in size
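Cells are dispensed, compounds pinned in, plates held at 37 °C for 72 h, then CellTiter-Glo is added and luminescence read after 10 minutes. Cell line: parental KB-3-1 in phenol-red-free DMEM, 10% FBS.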
Starred values were filed as active, the others as inactive; i = inactive; ? = inconclusive; / = not tested or not shown; ! = not active in a repeat. An excerpt weighted towards active compounds, which were near 8.8% of everything screened. Unless noted, calls follow the shape of the dose curve; as a rule, active = well fitted curve in the direction sought with a large enough effect; inconclusive = small, poorly fitted or top-dose-only effect, or another doubt; inactive = no such curve, though single readings can be large; an effect the other way counts as inactive or inconclusive. Unless noted, % is scaled to controls: 0 for no effect and ±100 for the full control effect.

SMILES	KB-V1 cytotox	HT1080-NT tox	IL1B secr inh	HT1080 IDH1KD tx	KB-3-1 tox
COC(=O)C1=C(C)N(Cc2ccccc2)C(=NCCCCO)N[C@H]1CCc1ccccc1	i	-8.9%	?	-4.6%	i
Cc1ccccc1NC(=O)N(O)C1(C#N)CCCCC1	i	13.1%	6.4	16.2%	i
O=C(CSC1=NCCN1)Nc1ccccc1[N+](=O)[O-]	i	0.3%	-119.0*	0.9%	i
CCOc1ccccc1N1CCN(S(=O)(=O)c2ccc(C3CCCCC3)cc2)CC1	i	/	/	/	i
COc1ccc(-c2nc(NC(=O)C3CCN(c4nc5ccccc5o4)CC3)sc2C)cc1	i	?	-27.0	?	25.9µM*
Cc1ccc(C(=O)NNC(=O)COc2ccc(Cl)cc2C)o1	i	5.9%	-54.2*	1.9%	i
O=C(CC12CC3CC(CC(C3)C1)C2)NCc1ccccc1	i	0.6%	-1.1	-4.4%	i
COc1cc(NS(=O)(=O)c2ccc(OC)c(C)c2C)c(OC)cc1Cl	i	2.31µM*	-4.3	2.31µM*	3.26µM*
CN(C)c1ccc(-c2c(-c3ccc4c(c3)OCO4)noc2-c2ccsc2)cn1	10.3µM*!	-0.1%	-8.6	-2.1%	?
CCOC(=O)C1=C(c2ccccc2)Nc2ncnn2C1c1ccc(C(=O)O)cc1 (configuration not stated)	i	23.1%	-8.0	20.2%	i
O=C(c1cc2nc(-c3ccccc3)cc(C(F)(F)F)n2n1)N1CCN2CCCC2C1 (configuration not stated)	i	?	?	-4.7%	i
O=C(NCC1CCCO1)C(=O)NCC(c1ccco1)N1CCN(c2ccc(F)cc2)CC1 (configuration not stated)	8.2µM*	0.0%	3.0	-0.4%	i
CCCC1=Nc2cc(C(=O)NC3CCCCC3)ccc2Sc2ccc(C)cc21	0.82µM*	/	/	/	0.517µM*
COc1ccc(-c2c3c(=O)n(C)c(=O)n(C)c3cn2C2CCCCC2)cc1	i	7.2%	-53.8*	0.6%	i
CC(C)CN(C(=O)COC(=O)c1cccs1)c1c(N)n(Cc2ccccc2)c(=O)[nH]c1=O	i	7.4%	-16.9	2.2%	i
CNC1=C(N(C(C)=O)c2ccc(Br)cc2)C(=O)c2ccccc2C1=O	?	1.84µM*	-78.5*	1.84µM*	?
COc1ccc(CN(C)C(=O)COC(=O)c2cnc(Cl)c(Cl)c2)cc1	i	-2.0%	-98.8*	-9.9%	i
CC(C)CCNC(=O)C1CCN(c2nc3ccccc3o2)CC1	13µM*	-9.0%	16.4	-28.7%	?
CCN(CC)CCNCC(O)(c1ccc(Cl)cc1)c1ccc(Cl)cc1	i	20.6µM*	-86.6*	20.6µM*	i
COc1ccc(C(=O)COC(=O)C(CC(C)C)N2C(=O)c3ccccc3C2=O)cc1 (configuration not stated)	8.2µM*	1.7%	0.3	0.8%	i
Cc1sc(-c2cc3c([nH]c2=O)CC(c2ccccc2)CC3=O)nc1-c1ccc(Cl)cc1 (configuration not stated)	0.82µM*	/	/	/	1.03µM*
CCOc1cccc(C(=O)Nc2ccc(S(=O)(=O)Nc3cc(C)on3)cc2)c1	i	13.3%	5.2	10.3%	i
CCN(CC)c1cc(CS(=O)c2ccccc2)nc(-c2ccccc2)n1 (configuration not stated)	i	-5.9%	-50.1*	-4.3%	i
COc1ccc(S(=O)(=O)N2CCC(C(=O)NC3CC3)CC2)cc1	i	5.5%	10.3	1.2%	i
COc1ccc(NC(=O)COc2cccc3c2OC(C)(C)C3)cc1OC	i	-11.1%	0.0	-0.2%	i
C=Cc1ccc(Cn2c(C(=O)O)c(CNCCc3ccccc3)c3ccc(C)cc32)cc1	i	/	/	/	i
CC1(C)CC(=O)C2=C(C1)OC1=C(C(=O)CC(C)(C)C1)C2c1ccc(O)c([N+](=O)[O-])c1	i	1.1%	3.5	4.1%	i
COc1cccc(CN2CC(C(=O)N(C)CC3CCOCC3)CCC2=O)c1 (configuration not stated)	/	0.0%	-10.3	7.7%	/

High-throughput results deposited in PubChem by National Center for Advancing Translational Sciences (NCATS).
